Test results: PubChem BioAssay (NCATS)
Records with an inconclusive call do not appear. Activity calls are given as the source filed them. The call rests on the fitted dose curve; in most records, active means well fitted cell-killing curve with a large enough effect; inconclusive means small, poorly fitted or top-dose-only effect, or effect the other way; inactive means flat fitted curve, though single readings scatter.

What was measured:
Assay in all cases: Primary qHTS to identify gynecologic anti-cancer compounds using libraries of approved drugs and bioactive compounds (AID 1345084); further: nearly all actives have a fitted effect of over 55% in size
Conditions in all cases: Gynecologic cancer cell panel viability, ATPlite luminescence, 48 h; series mostly up to 57.5 µM
OV90 = system: OV90
Outline: (§1)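 Luminescence from the ATPlite ATP-monitoring reagent indicates viable cell number; lower signal means cytotoxicity. Cells received compound 16 h after seeding and were exposed for 48 h across five concentrations.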

PA-1 = system: PA-1
Outline: as §1

SKOV3 = system: SKOV3
Outline: as §1

Tov-21-G = system: Tov-21-G
Outline: as §1

Tov112D = system: Tov112D
Outline: as §1
On the % scale 0 is the no-effect control and ±100 the full control effect.

COC(=O)C1=CO[C@@H](O[C@@H]2O[C@H](CO[C@@H]3O[C@H](CO)[C@@H](O)[C@H](O)[C@H]3O)[C@@H](O)[C@H](O)[C@H]2O)[C@@H]2C(CO)=CC[C@H]12
inactive: Potency (OV90) | Potency (PA-1) | Potency (SKOV3) | Potency (Tov-21-G) | Potency (Tov112D)

C=C(C)[C@@H]1CC[C@]2(C(=O)O)CC[C@]3(C)C(CCC4[C@]5(C)C(CC[C@]43C)C(C)(C)[C@@H](O)[C@@H]5C(=O)O)C12 (stereo not given in full)
inactive: Potency (OV90) | Potency (PA-1) | Potency (SKOV3) | Potency (Tov-21-G) | Potency (Tov112D)

C=C1CCC[C@]2(C)CC[C@@](O)(C(=C)C(=O)O)C[C@@H]12
inactive: Potency (OV90) | Potency (PA-1) | Potency (SKOV3) | Potency (Tov-21-G) | Potency (Tov112D)

CC1(C)CC[C@]2(C(=O)O)CC[C@]3(C)C(=CCC4[C@@]5(C)C[C@H](O)[C@H](O[C@@H]6O[C@H](CO)[C@@H](O)[C@H](O)[C@H]6O)[C@@](C)(CO)C5[C@H](O)C[C@]43C)[C@@H]2C1 (stereo not given in full)
inactive: Potency (OV90) | Potency (PA-1) | Potency (SKOV3) | Potency (Tov-21-G) | Potency (Tov112D)

CC(C)=CCC/C(C)=C/CO[C@@H]1O[C@H](CO[C@@H]2OC[C@](O)(CO)[C@H]2O)[C@@H](O)[C@H](O)[C@H]1O
inactive: Potency (OV90) | Potency (PA-1) | Potency (SKOV3) | Potency (Tov-21-G) | Potency (Tov112D)

OC[C@@]1(O)CO[C@H](OC[C@H]2O[C@@H](OCCc3ccccc3)[C@H](O)[C@@H](O)[C@@H]2O)[C@@H]1O
inactive: Potency (OV90) | Potency (PA-1) | Potency (SKOV3) | Potency (Tov-21-G) | Potency (Tov112D)

COCCCc1sc(-c2ccccc2)nc1C(=O)Nc1ccccc1-c1nc2cc(CN3CCCC3)cnc2s1
inactive: Potency (OV90) | Potency (PA-1) | Potency (SKOV3) | Potency (Tov-21-G) | Potency (Tov112D)

COC(=O)C1=CO[C@@H](O[C@@H]2O[C@H](CO)[C@@H](O)[C@H](O)[C@H]2O)[C@@H]2C(CO)=CC[C@H]12
inactive: Potency (OV90) | Potency (PA-1) | Potency (SKOV3) | Potency (Tov-21-G) | Potency (Tov112D)

Cc1cccc(NC(=O)CN2CCC(c3ccccn3)CC2)c1
inactive: Potency (OV90) | Potency (PA-1) | Potency (SKOV3) | Potency (Tov-21-G) | Potency (Tov112D)

CC/C=C/C(O)C(O)C1=C(C)C(=O)C2(O1)C(=O)NC(OC)(C(=O)c1ccccc1)C2O (stereo not given)
inactive: Potency (OV90) | Potency (PA-1) | Potency (SKOV3) | Potency (Tov-21-G) | Potency (Tov112D)

C/C=C(/C)C(=O)O[C@@H]1C[C@@H](OC(=O)/C(C)=C\C)[C@@]2(C)C3C(=O)C=C(C)C2C3C1(C)C
inactive: Potency (OV90) | Potency (PA-1) | Potency (SKOV3) | Potency (Tov-21-G) | Potency (Tov112D)

COC(=O)C(CC1(OC(=O)C(C)C)c2ccccc2N2C(=O)C(C)(C)N(O)C21)n1cnc2ccccc2c1=O (stereo not given)
inactive: Potency (OV90) | Potency (PA-1) | Potency (SKOV3) | Potency (Tov-21-G) | Potency (Tov112D)

COC1OC(OC)C(O)(CCC2(C)C(C)CCC3(C)C2CC(O)C(O)C32CO2)C1O (stereo not given)
inactive: Potency (OV90) | Potency (PA-1) | Potency (SKOV3) | Potency (Tov-21-G) | Potency (Tov112D)

CNC(=O)c1ccc2c(c1)CCO[C@H]2CCN1CCN(c2ccc(C(N)=O)cc2)CC1
inactive: Potency (OV90) | Potency (PA-1) | Potency (SKOV3) | Potency (Tov-21-G) | Potency (Tov112D)

C=CC1(C)CC=C2C(CCC3C(C)(C(=O)O)CCCC23C)C1 (stereo not given)
inactive: Potency (OV90) | Potency (PA-1) | Potency (SKOV3) | Potency (Tov-21-G) | Potency (Tov112D)

CC(=O)OC(C)C(C)(O)C(=O)O[C@@H]1CC[C@]2(C)CC(=O)C(=C(C)C)C[C@H]2[C@]1(C)OC(C)=O (stereo not given in full)
inactive: Potency (OV90) | Potency (PA-1) | Potency (SKOV3) | Potency (Tov-21-G) | Potency (Tov112D)

COc1cc(O[C@@H]2O[C@H](CO[C@H]3OC[C@](O)(CO)[C@H]3O)[C@@H](O)[C@H](O)[C@H]2O)cc(OC)c1O
inactive: Potency (OV90) | Potency (PA-1) | Potency (SKOV3) | Potency (Tov-21-G) | Potency (Tov112D)

CC(C)=CC1C[C@](C)(O)[C@@H]2[C@H]3CCC4[C@@]5(C)CC[C@H](O[C@@H]6OC[C@H](O)[C@H](O[C@@H]7O[C@H](CO[C@@H]8O[C@H](CO)[C@@H](O)[C@H](O)[C@H]8O)[C@@H](O)[C@H](O)[C@H]7O)[C@H]6O[C@@H]6O[C@@H](C)[C@H](O)[C@@H](O)[C@H]6O)C(C)(C)[C@@H]5CC[C@@]4(C)[C@@]34CO[C@@]2(C4)O1 (stereo not given in full)
inactive: activity change, negative = cytotoxicity (OV90) 5% [at 11.6 µM] | activity change, negative = cytotoxicity (PA-1) 0.967% [at 11.6 µM] | activity change, negative = cytotoxicity (SKOV3) 2.44% [at 11.6 µM] | activity change, negative = cytotoxicity (Tov-21-G) 9.39% [at 11.6 µM] | activity change, negative = cytotoxicity (Tov112D) 6.5% [at 11.6 µM]

C[C@@H]1CC2OC(=O)C3=C2C(CCC3O)[C@@]12C[C@@H](c1ccoc1)OC2=O (stereo not given in full)
inactive: Potency (OV90) | Potency (PA-1) | Potency (SKOV3) | Potency (Tov-21-G) | Potency (Tov112D)

C=C(C)[C@@H]1CC[C@]2(C)CC[C@]3(C)C(CCC4[C@@]5(C)CC[C@H](O)C(C)(C)C5CC[C@]43C)C12 (stereo not given in full)
inactive: Potency (OV90) | Potency (PA-1) | Potency (SKOV3) | Potency (Tov-21-G) | Potency (Tov112D)
